Data reported in PubChem BioAssay (NCI).
Where “and” joins values, the source holds several entries; their conditions need not be identical. Equal entries are not always repeated. The panel holds about 83,000 compounds, 20% with a hit somewhere; the sample as a whole holds those more often.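 Method: cells in 96-well plates; compound added at one concentration; 48 h incubation; percent growth measured; values under 10 scored active.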 Calls of active or inactive are those of the source.

Assays:
Test in all cases: NCI-60 one-dose screen, 48 h (100 = growth as untreated, 0 = no growth, -100 = all killed)
Details in all cases: 10 µM unless noted
[1] = tested on: HCT-15 colon
[2] = tested on: HT29 colon
[3] = tested on: SNB-75 CNS
[4] = tested on: SNB-19 CNS
[5] = tested on: U251 CNS
[6] = tested on: PC-3 prostate
[7] = tested on: SK-MEL-5 melanoma
[8] = tested on: UACC-62 melanoma
[9] = tested on: LOX IMVI melanoma
[10] = tested on: SK-MEL-28 melanoma
[11] = tested on: SK-MEL-2 melanoma
[12] = tested on: EKVX NSCLC
[13] = tested on: SN12C renal
[14] = tested on: UO-31 renal
[15] = tested on: TK-10 renal
[16] = tested on: ACHN renal
[17] = tested on: CAKI-1 renal
[18] = tested on: MOLT-4 leukemia
[19] = tested on: A498 renal
[20] = tested on: CCRF-CEM leukemia

Measured: growth

O=C(/C=C\c1cc(Br)ccc1O)/C=C/c1cc(Br)ccc1O
active: [1] 0% | [2] -54.2% | [3] -8.46% | [4] -52.7% | [5] -82.6% | [6] -16% | [7] -87.5% | [8] -67.5% | [9] -95.6% | [10] -66.9% | [11] -63.1% | [12] 8.88% | [13] -55.4% | [14] -72.9% | [15] -20% | [16] -59.8% | [17] -2.63% | [18] 0.164%

CN(C)c1ccc(N=Nc2cccc3ccccc23)cc1
inactive: [1] 93.1% | [2] 93.5% | [3] 76.4% | [4] 100% | [5] 88.6% | [6] 75.9% | [7] 93.9% | [8] 84.2% | [9] 96.3% | [10] 103% | [12] 71.7% | [13] 92.9% | [14] 57.5% | [15] 80.9% | [16] 91.3% | [17] 90.2% | [19] 85.3% | [20] 81.6% | [18] 84.3%

CC1(C)CC([P+](c2ccccc2)(c2ccccc2)c2ccccc2)=NN1
inactive: [1] 94.3% | [2] 24.9% | [3] 34.3% | [4] 44.5% | [5] 25.5% | [6] 29.1% | [7] 12.4% | [8] 32.2% | [9] 43.1% | [10] 67.9% | [12] 67.4% | [13] 30.4% | [14] 67.8% | [15] 56.4% | [16] 88.1% | [17] 90.1% | [19] 92% | [20] 41.3% | [18] 21%
active: [11] -19.2%

O=Nc1ccccc1N=O
inactive: [1] 51.4% | [2] 81.6% | [3] 46.6% | [4] 88.6% | [5] 78.3% | [6] 83.9% | [7] 87.2% | [8] 71.2% | [9] 60% | [10] 92.9% | [11] 90.2% | [12] 88.7% | [13] 71.6% | [14] 64% | [15] 115% | [16] 84.5% | [17] 81.1% | [20] 97.5% | [18] 99.9%

COc1ccc(N=N/N=c2\sc3cc(OC)ccc3n2C)cc1
inactive: [1] 98.9% | [2] 78.9% | [3] 101% | [4] 98% | [5] 77.7% | [6] 77.9% | [7] 84.6% | [8] 83.1% | [9] 105% | [10] 94% | [11] 83.8% | [12] 74.8% | [13] 89% | [14] 82.7% | [15] 106% | [16] 97.4% | [17] 96.8% | [19] 97% | [20] 93.5% | [18] 92.1%

CCN(CC)CCOc1ccc(-c2nc3cc(Cl)ccc3s2)cc1
inactive: [4] 40.7% | [11] 80.2% | [12] 57.3% | [13] 36% | [16] 10.3% | [17] 11.9%
active: [1] -71.9% | [2] -100% | [3] -0.875% | [5] -3.49% | [6] 4.44% | [7] -38.5% | [8] -86.9% | [9] -86.5% | [10] -79.7% | [14] -46.7% | [15] 8.65% | [19] -0.459% | [20] 4.45% | [18] -79.3%

NC(=O)/C=C/C(=O)c1c(Cl)cccc1Cl
active: [1] -61.2% | [2] -39.6% | [3] -99.5% | [4] 9.41% | [5] -59.1% | [6] -96% | [7] -94.5% | [8] -71.1% | [9] -43.5% | [10] -99.1% | [11] -67.4% | [12] -36.4% | [13] -90.2% | [14] -86.4% | [15] -83.7% | [16] -76.3% | [17] -86.9% | [20] -33.9% | [18] -26.3%

OC(CNc1ccnc2cc(Cl)ccc12)CNc1ccnc2cc(Cl)ccc12
inactive: [1] 97% | [3] 31.8% | [4] 41.3% | [6] 69.7% | [7] 53.7% | [8] 88.3% | [12] 78.6% | [13] 37.9% | [14] 88.1% | [15] 87.5% | [16] 99% | [17] 101% | [19] 76.9% | [18] 12%
active: [2] 7.67% | [5] 3.22% | [9] -79.2% | [10] -82.7% | [20] -15.8%

CC(=O)Nc1cccc2cc(O)ccc12
inactive: [1] 112% and 107% and 99.9% | [2] 115% and 107% and 95.8% | [3] 91.4% and 101% and 75.3% | [4] 106% and 94.8% | [5] 108% and 102% and 101% | [6] 104% and 96.3% and 80.3% | [7] 113% and 117% and 106% | [8] 96.3% and 90.9% and 96.9% | [9] 104% and 106% | [10] 110% and 111% and 104% | [11] 125% and 101% | [12] 101% and 120% and 99.3% | [13] 107% and 94.4% and 97.2% | [14] 94.6% and 89.5% and 75.1% | [15] 123% and 99.7% and 97.9% | [16] 104% and 109% and 100% | [17] 129% and 93.5% | [19] 99.2% and 108% and 109% | [20] 98.1% and 101% and 104% | [18] 111% and 108% and 98.5%

O=[N+]([O-])c1ccc(N=Nc2ccc(O)cc2O)cc1
inactive: [1] 36.9% | [2] 75.7% | [3] 70.3% | [4] 53.7% | [5] 38.4% | [6] 32.1% | [7] 43.3% | [8] 36.4% | [9] 51.8% | [10] 44.2% | [12] 58.8% | [13] 67.2% | [14] 58.5% | [15] 77.9% | [16] 55.5% | [17] 56% | [19] 13.8% | [20] 33.2% | [18] 36.7%

Cn1c2c(c3ccccc31)CCN1C[C@@H]3CCCC[C@H]3C[C@@H]21
active: [1] 9.14% | [2] 1.8% | [3] -21.7% | [7] -16.1% | [11] -2.5% | [19] -5.89%
inactive: [4] 18.3% | [5] 19.8% | [6] 23% | [8] 18.4% | [9] 15.6% | [10] 31.1% | [12] 26.3% | [13] 32.7% | [14] 22.9% | [15] 32.2% | [16] 30.4% | [17] 18.9% | [20] 25.2% | [18] 31.3%

CC1OC(OC2C(OC3CCC4(C)C(CCC5(C)C4CC=C4C6CC(C)(C)CCC6(CO)C(O)CC45C)C3(C)C)OC(C(=O)O)C(OC3OC(COC4OC(CO)C(O)C(O)C4O)C(O)C(O)C3O)C2O)C(O)C(O)C1O (stereo not drawn)
active: [1] -47.8% | [2] -44.6% | [3] -84.1% | [4] -87.6% | [5] -80.4% | [6] -74.3% | [7] -94.3% | [8] -69.7% | [9] -69.9% | [10] -79% | [11] -75.3% | [12] -74.8% | [13] -77.7% | [14] -88.7% | [15] -69.3% | [16] -100% | [17] -95.3% | [19] -88% | [20] -26.3% | [18] -67%

N[C@H](C(=O)O)[C@@H]1CC(Cl)=NO1
inactive: [1] 15.9% [20 µM] | [2] 17.3% [20 µM] | [3] 27.3% [20 µM] | [4] 30.6% [20 µM] | [5] 26.8% [20 µM] | [6] 31% [20 µM] | [7] 11.4% [20 µM] | [8] 22.4% [20 µM] | [9] 13.2% [20 µM] | [10] 34.7% [20 µM] | [11] 46.3% [20 µM] | [12] 23.6% [20 µM] | [13] 19.6% [20 µM] | [14] 34.8% [20 µM] | [15] 24.7% [20 µM] | [16] 21.5% [20 µM] | [17] 18.3% [20 µM] | [19] 13.6% [20 µM] | [20] 19% [20 µM] | [18] 23.5% [20 µM]
